Data published in PubChem BioAssay (EPA / NIEHS).
Where “and” joins values, the source holds several entries; their conditions need not be identical. Equal entries are not always repeated. Records with an inconclusive call do not appear. More than one record can exist for a structure, and the calls need not agree. Calls of active or inactive are those of the source. Rule for the calls, unless noted: active = hit-call score of the fitted dose curve at least 0.9, where 1 is the maximum; inactive = score below 0.9.

What was measured:
[1] = ATG_PBREM_CIS: Attagene CIS-FACTORIAL HepG2 Assay for human Phenobarbital-responsive Enhancer Module (PBREM) (AID 2282955); settings: HepG2 PBREM cis-reporter, Attagene multiplexed transcription; actives raise or lower the signal
Outline: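 Endogenous transcription factor activity was read from reporter transcripts in transiently transfected human HepG2 liver cells after 24 h dosing. RT-PCR products were fluorescently labelled, HpaI-cut and sized by capillary electrophoresis; activity fitted bidirectionally against DMSO baseline.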

[2] = molecular target: Paired box protein Pax-6 (Homo sapiens) (UniProt P26367); assay: ATG_Pax6_CIS: Attagene CIS-FACTORIAL HepG2 Assay for human Paired Box 6 (PAX6) (AID 2282956); settings: HepG2 CIS-FACTORIAL PAX6 reporter transcription, RNA readout; actives raise or lower the signal
Paired box protein Pax-6 (Homo sapiens), sequence (P26367 whole entry, looked up): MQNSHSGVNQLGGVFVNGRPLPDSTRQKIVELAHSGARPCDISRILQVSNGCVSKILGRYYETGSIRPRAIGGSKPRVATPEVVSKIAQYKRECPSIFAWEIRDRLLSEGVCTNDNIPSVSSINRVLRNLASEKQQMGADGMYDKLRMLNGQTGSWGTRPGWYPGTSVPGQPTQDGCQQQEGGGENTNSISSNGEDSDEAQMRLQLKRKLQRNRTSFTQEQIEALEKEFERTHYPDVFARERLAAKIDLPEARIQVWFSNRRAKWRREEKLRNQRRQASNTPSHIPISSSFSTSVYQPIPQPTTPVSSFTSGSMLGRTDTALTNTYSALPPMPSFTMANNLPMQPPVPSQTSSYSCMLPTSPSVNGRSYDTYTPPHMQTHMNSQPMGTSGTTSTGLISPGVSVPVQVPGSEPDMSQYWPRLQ
Outline: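 Values derive from bidirectional curve fitting of reporter mRNA signal relative to DMSO. HepG2 cells bearing transfected cis-regulated MRTUs were exposed for 24 h; transcripts were read by RT-PCR and capillary electrophoresis.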

[3] = ATG_PXRE_CIS: Attagene CIS-FACTORIAL HepG2 Assay for human Pregnane X Receptor Element (PXRE) (AID 2282957); settings: HepG2 Attagene CIS-FACTORIAL PXRE reporter, mRNA; actives raise or lower the signal
Outline: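 Using HepG2 transfected with multiple reporter transcription units, endogenous factor-driven transcription was scored as reporter mRNA after 24 h exposure.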

[4] = ATG_PPRE_CIS: Attagene CIS-FACTORIAL HepG2 Assay for human Peroxisome Proliferator-activated Response Element (PPRE) (AID 2282958); settings: HepG2 PPRE cis-element reporter, Attagene transcription factor profiling; actives raise or lower the signal
Outline: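 Endogenous PPRE-driven transcription is measured in HepG2 cells carrying transfected multi-reporter constructs. Reporter transcripts are quantified by RT-PCR, HpaI digestion and capillary electrophoresis 24 h after dosing. DMSO baseline, bidirectional fit.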

[5] = ATG_RORE_CIS: Attagene CIS-FACTORIAL HepG2 Assay for human RAR-related Orphan Receptor Element (RORE) (AID 2282959); settings: HepG2 Attagene cis-factorial RORE reporter, mRNA; actives raise or lower the signal
Outline: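 RORE reporter transcripts reflecting endogenous factor activity were read after 24 h compound exposure of transfected HepG2 cells, using reverse transcription, PCR, fluorescent labelling and capillary electrophoresis sizing. Gain or loss fitted against DMSO.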

[6] = ATG_Sox_CIS: Attagene CIS-FACTORIAL HepG2 Assay for human SRY-box transcription factor (SOX) (AID 2282960); settings: HepG2 Attagene cis-factorial SOX reporter, mRNA; actives raise or lower the signal
Outline: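 Reporter transcripts, measured by RT-PCR and capillary electrophoresis of labelled fragments, report endogenous SOX transcription factor activity. Transiently transfected human HepG2 cells receive chemical for 24 h; changes in either direction are fitted relative to DMSO.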

[7] = ATG_SREBP_CIS: Attagene CIS-FACTORIAL HepG2 Assay for human Sterol Regulatory Element Binding (SREBP) (AID 2282962); settings: HepG2 Attagene cis-factorial SREBP reporter, mRNA; actives raise or lower the signal
Outline: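 Values derive from bidirectional curve fitting with DMSO as baseline. The underlying measurement is reporter mRNA from cis-element-regulated units in transiently transfected HepG2, quantified by RT-PCR and capillary electrophoresis after 24 h exposure.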

[8] = molecular target: Signal transducer and activator of transcription 3 (Homo sapiens) (UniProt P40763); assay: ATG_STAT3_CIS: Attagene CIS-FACTORIAL HepG2 Assay for human Signal Transducer and Activator of Transcription 3 (STAT3) (AID 2282963); settings: HepG2, Attagene cis-factorial STAT3 reporter transcription; actives raise or lower the signal
Signal transducer and activator of transcription 3 (Homo sapiens), sequence (P40763 whole entry, looked up): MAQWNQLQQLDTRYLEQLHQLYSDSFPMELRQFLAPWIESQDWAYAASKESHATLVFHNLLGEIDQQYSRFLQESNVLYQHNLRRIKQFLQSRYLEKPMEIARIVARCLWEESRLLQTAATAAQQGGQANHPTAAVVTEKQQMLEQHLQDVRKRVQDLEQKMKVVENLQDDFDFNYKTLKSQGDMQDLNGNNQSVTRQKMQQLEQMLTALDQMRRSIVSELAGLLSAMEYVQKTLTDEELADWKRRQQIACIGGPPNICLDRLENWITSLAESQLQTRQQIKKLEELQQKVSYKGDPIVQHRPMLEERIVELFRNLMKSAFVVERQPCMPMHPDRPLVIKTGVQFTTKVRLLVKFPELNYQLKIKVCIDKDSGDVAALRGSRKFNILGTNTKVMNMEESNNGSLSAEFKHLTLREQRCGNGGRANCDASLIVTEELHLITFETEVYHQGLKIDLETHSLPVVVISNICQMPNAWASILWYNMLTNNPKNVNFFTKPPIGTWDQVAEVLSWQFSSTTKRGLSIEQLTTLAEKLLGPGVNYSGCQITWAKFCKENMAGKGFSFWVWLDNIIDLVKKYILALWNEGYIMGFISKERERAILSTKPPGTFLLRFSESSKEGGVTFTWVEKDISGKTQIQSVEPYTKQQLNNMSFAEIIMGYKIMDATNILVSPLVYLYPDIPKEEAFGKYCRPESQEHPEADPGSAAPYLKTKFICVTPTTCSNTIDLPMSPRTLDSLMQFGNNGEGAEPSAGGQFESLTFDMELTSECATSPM
Outline: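 HepG2, MRTU-transfected, 24 h dosing. RNA → RT → PCR → FAM label → HpaI → CE. Bidirectional fit vs DMSO.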

[9] = ATG_TA_CIS: Attagene CIS-FACTORIAL HepG2 Assay for human TA Basal Promoter (AID 2282964); settings: HepG2 Attagene CIS-factorial TA basal promoter reporter; actives raise or lower the signal
Outline: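 Transient MRTU transfection of HepG2 preceded 24 h compound exposure. Reporter mRNA levels were then read by RT-PCR with capillary electrophoresis, and this background-control endpoint was fitted bidirectionally to DMSO.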

[10] = ATG_TCF_b_cat_CIS: Attagene CIS-FACTORIAL HepG2 Assay for human T-Cell-Factor with beta-catenin (TCF/b-cat) (AID 2282965); settings: HepG2 TCF/beta-catenin cis-reporter transcription, actives raise or lower the signal
Outline: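 In this cis-format system, transfected HepG2 cells report endogenous transcription factor activity. Readout after 24 h exposure is reporter transcript abundance from RT-PCR and capillary electrophoresis, analysed for gain or loss of signal versus DMSO.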

[11] = ATG_TAL_CIS: Attagene CIS-FACTORIAL HepG2 Assay for human TAL Basal Promoter (AID 2282966); settings: HepG2 Attagene cis-factorial TAL promoter reporter; actives raise or lower the signal;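 note: background control endpoint measuring basal TAL promoter reporter mRNA not a specific factor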
Outline: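 After 24 hours of chemical exposure, transfected HepG2 cells yielded RNA that was converted to 6-FAM-labelled, HpaI-digested reporter fragments for capillary electrophoresis. Values derive from bidirectional fitting against DMSO controls.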

[12] = ATG_TGFb_CIS: Attagene CIS-FACTORIAL HepG2 Assay for human Transforming Growth Factor (TGF) (AID 2282967); settings: HepG2 Attagene CIS TGFb reporter, mRNA transcription; actives raise or lower the signal
Outline: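 After a 24-hour incubation with compound, transfected HepG2 cells were lysed for RNA; reporter cDNA was amplified, fluorescently end-labeled and separated by CE. DMSO served as baseline for bidirectional fits.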

[13] = ATG_VDRE_CIS: Attagene CIS-FACTORIAL HepG2 Assay for human Vitamin D Receptor Element (VDRE) (AID 2282968); settings: HepG2 VDRE cis-reporter transcription, actives raise or lower the signal
Outline: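 Steps: transfect HepG2 with multiple reporter transcription units; dose chemicals 24 h; isolate RNA; RT-PCR; label with 6-FAM primer extension; HpaI digest; capillary electrophoresis. Curves fitted both directions against DMSO.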

[14] = molecular target: Estrogen receptor (Homo sapiens) (UniProt P03372); assay: ATG_ERa_TRANS: Attagene TRANS-FACTORIAL HepG2 Assay for human Estrogen Receptor alpha (ERa) (AID 2282970; active = hit-call score of the fitted dose curve at least 0.9, where 1 is the maximum); settings: HepG2 Attagene TRANS ERa GAL4 reporter, mRNA
Estrogen receptor (Homo sapiens), sequence (P03372 whole entry, looked up, the tested form may be a part): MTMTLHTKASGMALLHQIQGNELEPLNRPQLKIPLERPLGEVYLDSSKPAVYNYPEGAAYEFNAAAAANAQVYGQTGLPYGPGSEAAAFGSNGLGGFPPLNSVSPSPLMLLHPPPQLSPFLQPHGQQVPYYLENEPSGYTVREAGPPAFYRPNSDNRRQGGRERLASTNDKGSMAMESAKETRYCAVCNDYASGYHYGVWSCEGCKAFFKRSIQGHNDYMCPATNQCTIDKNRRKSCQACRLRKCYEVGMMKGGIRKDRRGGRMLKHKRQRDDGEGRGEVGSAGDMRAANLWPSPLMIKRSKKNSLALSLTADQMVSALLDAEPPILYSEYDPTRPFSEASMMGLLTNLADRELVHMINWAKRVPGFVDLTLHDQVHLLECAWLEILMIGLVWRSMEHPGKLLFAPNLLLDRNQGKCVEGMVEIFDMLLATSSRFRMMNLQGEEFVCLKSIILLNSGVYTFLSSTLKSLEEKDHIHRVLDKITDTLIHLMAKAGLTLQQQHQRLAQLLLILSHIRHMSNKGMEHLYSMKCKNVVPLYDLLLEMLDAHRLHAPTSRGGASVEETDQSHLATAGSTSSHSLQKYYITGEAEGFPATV
Outline: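 Liver-derived HepG2 cells expressing chimeric nuclear receptor-Gal4 proteins from transient transfection were exposed for 24 hours. Gain of reporter mRNA signal versus DMSO, read by capillary electrophoresis of FAM-labelled PCR products, was recorded.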

[15] = molecular target: Steroid hormone receptor ERR1 (Homo sapiens) (UniProt P11474); assay: ATG_ERRa_TRANS: Attagene TRANS-FACTORIAL HepG2 Assay for human Estrogen-Related Receptor alpha (ERRa) (AID 2282971; active = hit-call score of the fitted dose curve at least 0.9, where 1 is the maximum); settings: HepG2 Attagene TRANS reporter, ERRa transactivation
Steroid hormone receptor ERR1 (Homo sapiens), sequence (P11474 whole entry, looked up, the tested form may be a part): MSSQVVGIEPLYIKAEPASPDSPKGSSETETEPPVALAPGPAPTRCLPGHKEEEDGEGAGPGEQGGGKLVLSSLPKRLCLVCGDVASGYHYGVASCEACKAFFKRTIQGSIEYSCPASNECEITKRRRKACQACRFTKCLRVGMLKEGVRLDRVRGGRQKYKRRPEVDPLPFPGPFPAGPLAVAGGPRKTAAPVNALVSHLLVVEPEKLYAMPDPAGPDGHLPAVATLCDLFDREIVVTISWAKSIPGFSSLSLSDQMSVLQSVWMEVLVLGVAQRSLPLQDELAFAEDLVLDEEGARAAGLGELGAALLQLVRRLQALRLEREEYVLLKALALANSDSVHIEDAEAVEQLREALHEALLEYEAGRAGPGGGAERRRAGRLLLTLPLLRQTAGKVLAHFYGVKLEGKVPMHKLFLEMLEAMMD
Outline: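 Reporter transcript induction was quantified by RT-PCR and capillary electrophoresis of FAM-labelled, HpaI-cut products after 24 h treatment of HepG2 cells carrying transiently transfected GAL4-UAS reporter units and an exogenous ERRa-Gal4 fusion; activity scored as increase over DMSO.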

[16] = molecular target: X-box-binding protein 1 (Homo sapiens) (UniProt P17861); assay: ATG_Xbp1_CIS: Attagene CIS-FACTORIAL HepG2 Assay for human X-box Binding Protein 1 (XBP1) (AID 2282972); settings: HepG2 XBP1 cis-element reporter, Attagene multiplex; actives raise or lower the signal
X-box-binding protein 1 (Homo sapiens), sequence (P17861 whole entry, looked up): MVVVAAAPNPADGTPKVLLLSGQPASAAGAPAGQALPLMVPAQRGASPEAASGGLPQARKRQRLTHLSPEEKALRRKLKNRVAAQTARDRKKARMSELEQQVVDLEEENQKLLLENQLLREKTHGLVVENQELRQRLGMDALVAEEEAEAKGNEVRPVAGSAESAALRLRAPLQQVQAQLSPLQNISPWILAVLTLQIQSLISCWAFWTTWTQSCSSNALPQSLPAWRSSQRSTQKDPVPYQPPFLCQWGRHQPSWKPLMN
Outline: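 Human hepatoma HepG2, cis-element reporter system, 24 h treatment; mRNA quantified by RT-PCR/CE fluorescence; fit relative to DMSO.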

[17] = ATG_M_19_TRANS: Attagene TRANS-FACTORIAL HepG2 Assay for M19 Transcription Factor (Internal Marker) (AID 2282974; active = hit-call score of the fitted dose curve at least 0.9, where 1 is the maximum); settings: HepG2 Attagene TRANS-FACTORIAL M19 internal marker reporter
Outline: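 Background-control readout: after 24 h chemical exposure of transfected HepG2 carrying GAL4-driven reporter units, RNA was reverse-transcribed, amplified, fluorescently labeled and sized by capillary electrophoresis; gain-of-signal fit against DMSO.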

[18] = ATG_GAL4_TRANS: Attagene TRANS-FACTORIAL HepG2 Assay for GAL4 (Internal Marker) (AID 2282976; active = hit-call score of the fitted dose curve at least 0.9, where 1 is the maximum); settings: HepG2 Attagene TRANS GAL4 internal marker reporter
Outline: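 First, HepG2 cells were transfected with reporter units under GAL4-UAS control. Next, they were treated with chemical for 24 h. Finally, RNA was reverse-transcribed, PCR-amplified, FAM-labelled and resolved by capillary electrophoresis, with induction scored against DMSO.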

[19] = molecular target: Transcription factor Sp1 (Homo sapiens) (UniProt P08047); assay: ATG_Sp1_CIS: Attagene CIS-FACTORIAL HepG2 Assay for human Specificity Protein 1 (Sp1) (AID 2282961); settings: HepG2 Sp1 cis-reporter transcription, actives raise or lower the signal
Transcription factor Sp1 (Homo sapiens), sequence (P08047 whole entry, looked up): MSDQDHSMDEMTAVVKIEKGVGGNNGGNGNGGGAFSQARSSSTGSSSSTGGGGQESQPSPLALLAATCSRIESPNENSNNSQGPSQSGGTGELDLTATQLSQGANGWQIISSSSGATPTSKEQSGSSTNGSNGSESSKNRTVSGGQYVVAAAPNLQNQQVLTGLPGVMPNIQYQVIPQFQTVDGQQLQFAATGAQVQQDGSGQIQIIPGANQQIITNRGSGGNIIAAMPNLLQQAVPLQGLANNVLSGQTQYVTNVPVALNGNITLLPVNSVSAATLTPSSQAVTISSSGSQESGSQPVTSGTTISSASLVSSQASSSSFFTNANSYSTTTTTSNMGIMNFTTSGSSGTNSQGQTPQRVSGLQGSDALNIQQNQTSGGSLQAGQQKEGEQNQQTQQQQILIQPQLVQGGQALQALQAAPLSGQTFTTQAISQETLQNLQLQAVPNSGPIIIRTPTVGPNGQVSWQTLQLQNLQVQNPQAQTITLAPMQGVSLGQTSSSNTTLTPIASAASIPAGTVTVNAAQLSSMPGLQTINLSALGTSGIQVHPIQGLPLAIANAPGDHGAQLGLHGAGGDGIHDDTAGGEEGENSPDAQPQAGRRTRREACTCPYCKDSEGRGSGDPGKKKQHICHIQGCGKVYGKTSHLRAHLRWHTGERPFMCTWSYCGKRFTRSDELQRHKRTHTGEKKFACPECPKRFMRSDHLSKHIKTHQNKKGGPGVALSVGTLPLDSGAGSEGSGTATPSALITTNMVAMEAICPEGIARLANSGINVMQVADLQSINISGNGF
Outline: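 Read-out is reporter transcript level, measured by RT-PCR and fluorescent capillary electrophoresis after 24 h chemical treatment. System: transiently transfected HepG2 cells reporting endogenous transcription factor activity; gain or loss fitted against DMSO baseline.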

[20] = molecular target: Nuclear receptor subfamily 1 group I member 3 (Homo sapiens) (UniProt Q14994); assay: ATG_CAR_TRANS: Attagene TRANS-FACTORIAL HepG2 Assay for human Constitutive Androstane Receptor (CAR) (AID 2282969; active = hit-call score of the fitted dose curve at least 0.9, where 1 is the maximum;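 note: activators raise reporter mRNA above DMSO so AC50 marks induction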); settings: HepG2 Attagene TRANS-FACTORIAL CAR reporter
Nuclear receptor subfamily 1 group I member 3 (Homo sapiens), sequence (Q14994 whole entry, looked up, the tested form may be a part): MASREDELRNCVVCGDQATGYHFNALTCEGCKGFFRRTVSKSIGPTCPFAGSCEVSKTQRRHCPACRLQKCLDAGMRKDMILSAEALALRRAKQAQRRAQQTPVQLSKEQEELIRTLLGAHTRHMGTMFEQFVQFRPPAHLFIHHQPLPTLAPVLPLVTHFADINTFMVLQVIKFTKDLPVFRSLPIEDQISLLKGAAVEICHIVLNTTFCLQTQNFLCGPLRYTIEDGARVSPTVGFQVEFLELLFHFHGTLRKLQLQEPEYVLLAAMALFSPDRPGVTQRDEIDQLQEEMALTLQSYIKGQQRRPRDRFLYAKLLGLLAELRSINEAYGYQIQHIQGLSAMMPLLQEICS
Outline: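 Steps: transient transfection of HepG2 with multiple GAL4-UAS reporter units; 24 h compound incubation; RNA isolation, RT-PCR, 6-FAM primer extension, HpaI digest; capillary electrophoresis. Gain-of-signal relative to DMSO negative control.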

Measured: AC50

C=C(C)C(=O)OCC(F)(F)C(F)(F)C(F)(F)F
inactive: [1] | [2] | [3] | [4] | [5] | [6] | [7] | [8] | [9] | [10] | [11] | [12] | [13] | [14] | [15] | [16] | [17] | [18]
active: [14] 30.7 µM

O=C(O)C(F)(F)C(F)(F)F
inactive: all assays above

CC(C)=CCCC(C)CCOC(=O)C(C)C (centres undefined)
not listed: [15] | [19]
inactive: all other assays above

O=S(=O)(OCCOC(F)(F)F)C(F)(F)F
not listed: [19]
inactive: all other assays above

CC(CCl)OP(=O)(OC(C)CCl)OC(C)CCl (centres undefined)
active: [3] 3.53 µM
not listed: [18]
inactive: all other assays above

O=S(=O)(O)C(F)(F)C(F)(F)C(F)(F)C(F)(F)C(F)(F)C(F)(F)C(F)(F)F
inactive: [1] | [2] | [4] | [5] | [6] | [19] | [7] | [8] | [9] | [10] | [11] | [13] | [20] | [15] | [16] | [17] | [18]
active: [3] 20.3 µM and 19.7 µM | [4] 61.2 µM | [7] 150 µM | [8] 163 µM | [9] 159 µM | [10] 78.9 µM | [12] 148 µM and 81.5 µM | [14] 43.3 µM and 58.7 µM

OCCCC(F)(F)C(F)(F)C(F)(F)F
not listed: [19]
inactive: all other assays above
